NR2F2 inh = NR2F2 (human) inhibition, primary screen; P24468; HEK293T NGFI-A luciferase reporter, luminescence; inhibition, % at 8.6 µM; 370,000 compounds, 0.7% hits; AID 686940;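 active = inhibition above a per-plate cutoff, mean inhibition of test wells between control levels plus 3 SD, cut at about 38% in these data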;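 note: cells cotransfected with COUP-TFII expression vector driving the NGFI-A reporter; 0% = median of COUP-TF2 test wells and 100% = reporter-only cells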
SRC1 inh = human NCOA1 inhibition. 360,000 compounds, 0.12% hits. Q15788. HEK293 GAL4-SRC1 luciferase reporter, luminescence. inhibition, % at 3.6 µM;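 active = inhibition above the campaign mean plus 3 SD, with each screening campaign given its own cutoff, cut at about 60% in these data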;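 note: 0% = DMSO treated cells and 100% = gossypol at 36 µM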
NCOA3 inh = inhibitors of human steroid receptor coactivator 3 (SRC3); AID 588352; inhibition, % at 3.6 µM; Q9Y6Q9; HEK293 GAL4-SRC3 luciferase reporter, luminescence; 360,000 compounds, 0.17% hits;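 active = inhibition above a per-campaign cutoff, the mean of all compounds plus 3 SD, cut at about 60% in these data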;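 note: 0% = DMSO-treated cells and 100% = gossypol-treated cells at 36 µM; higher means less SRC3-driven luciferase light from the GAL4 reporter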
Target sequence (Q9Y6Q9 whole entry, looked up, the tested form may be a part): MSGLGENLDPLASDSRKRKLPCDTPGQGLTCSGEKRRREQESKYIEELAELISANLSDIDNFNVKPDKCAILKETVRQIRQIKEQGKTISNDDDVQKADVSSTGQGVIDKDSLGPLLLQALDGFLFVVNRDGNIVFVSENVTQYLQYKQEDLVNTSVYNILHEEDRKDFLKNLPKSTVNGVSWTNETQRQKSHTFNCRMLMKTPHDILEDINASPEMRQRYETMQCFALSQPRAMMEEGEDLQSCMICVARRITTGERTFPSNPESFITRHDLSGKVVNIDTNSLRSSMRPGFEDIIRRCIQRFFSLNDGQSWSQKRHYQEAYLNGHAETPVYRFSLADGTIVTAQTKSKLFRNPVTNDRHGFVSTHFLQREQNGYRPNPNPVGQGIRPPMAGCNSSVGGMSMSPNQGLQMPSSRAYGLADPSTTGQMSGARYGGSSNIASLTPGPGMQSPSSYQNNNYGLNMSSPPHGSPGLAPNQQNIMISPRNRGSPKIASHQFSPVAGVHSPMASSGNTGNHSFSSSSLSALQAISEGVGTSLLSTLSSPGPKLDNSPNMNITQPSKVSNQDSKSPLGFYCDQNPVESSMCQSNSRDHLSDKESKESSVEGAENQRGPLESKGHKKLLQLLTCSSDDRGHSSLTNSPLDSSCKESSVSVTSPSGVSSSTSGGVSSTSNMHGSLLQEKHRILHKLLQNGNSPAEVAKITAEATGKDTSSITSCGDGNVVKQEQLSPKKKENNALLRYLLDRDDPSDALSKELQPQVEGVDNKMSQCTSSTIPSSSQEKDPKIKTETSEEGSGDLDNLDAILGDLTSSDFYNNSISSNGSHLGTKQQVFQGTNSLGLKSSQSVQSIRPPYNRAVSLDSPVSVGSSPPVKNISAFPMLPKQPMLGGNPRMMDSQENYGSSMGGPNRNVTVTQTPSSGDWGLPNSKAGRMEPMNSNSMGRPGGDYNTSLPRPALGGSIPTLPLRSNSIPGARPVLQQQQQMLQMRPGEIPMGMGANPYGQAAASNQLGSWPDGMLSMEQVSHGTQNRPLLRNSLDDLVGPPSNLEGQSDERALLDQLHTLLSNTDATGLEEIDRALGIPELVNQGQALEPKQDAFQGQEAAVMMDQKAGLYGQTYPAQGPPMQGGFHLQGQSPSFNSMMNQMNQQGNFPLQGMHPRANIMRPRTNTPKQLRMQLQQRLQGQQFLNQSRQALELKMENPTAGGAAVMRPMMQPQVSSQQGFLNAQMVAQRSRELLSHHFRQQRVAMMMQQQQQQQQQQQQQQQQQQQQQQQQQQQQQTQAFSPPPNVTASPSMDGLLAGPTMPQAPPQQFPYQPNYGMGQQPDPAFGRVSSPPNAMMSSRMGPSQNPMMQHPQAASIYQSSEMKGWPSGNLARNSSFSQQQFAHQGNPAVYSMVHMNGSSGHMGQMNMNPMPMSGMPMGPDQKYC
NCOA2 inhibitor = inhibits human steroid receptor coactivator 2 | Q15596 | HEK293 GAL4-SRC2 luciferase reporter, luminescence | inhibition, % at 9 µM | 370,000 compounds, 0.17% hits;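 active = inhibition above the mean inhibition of all tested compounds plus 3 SD, set per campaign, cut at about 52% in these data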;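 note: 0% = DMSO treated cells and 100% = cells given Gossypol at 36 µM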
GalR3 antagonist = blocks the human galanin receptor 3; O60755; 360,000 compounds, 0.44% hits; HEK293 GalR3-CNG cAMP membrane potential fluorescence; galR3 body fused to GalR1 C-terminus; inhibition, % at 3 µM;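 active = inhibition above the screen-wide average plus 3 SD, cut at about 13% in these data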;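 note: forskolin and galanin both at EC90 stimulate the cells; cAMP rise reported by CNG channel membrane potential dye signal; 0% = forskolin plus galanin with DMSO and 100% = forskolin alone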
LRH-1 inv ag = inverse agonists of human LRH-1 (NR5A2); inhibition, % at 3.6 µM; AID 602396; 360,000 compounds, 0.13% hits; HEK293T StAR-luciferase reporter, LRH-1 transfected, 24 h;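 active = inhibition above the mean inhibition of all tested compounds plus 3 SD, cut at about 73% in these data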;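 note: 0% = DMSO wells and 100% = reporter-only cells lacking LRH-1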
VP16 Luc counter = counter-screen for COUP-TFII antagonists: inhibitors of VP16; shares compounds with NR2F2 inh; HEK293 Gal4-VP16 luciferase reporter, luminescence; inhibition, % at 8.5 µM; 2,500 compounds, 25% hits; AID 687007; in the data active = inhibition above about 13%
NR2F2 inh conf = confirmation of human COUP-TFII (NR2F2) inhibitors; 2,500 compounds, 45% hits; inhibition, % at 8.5 µM; shares compounds with NR2F2 inh; HEK293 NGFI-A luciferase reporter, luminescence;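 active = mean inhibition over three repeats above a set limit taken from the earlier primary screen, cut at about 38% in these data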;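 note: 100% = cells given the luciferase reporter alone without the COUP-TF2 vector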
* marks the source's active call; other numbers are inactive results; · = not tested or not shown. In the library only some 1.1% were active in any assay of this set; here they are far more common.

SMILES | NR2F2 inh | SRC1 inh | NCOA3 inh | NCOA2 inhibitor | GalR3 antagonist | LRH-1 inv ag | VP16 Luc counter | NR2F2 inh conf
CC1(C)C=Cc2ccc(O)c(C(=O)/C=C/c3ccccc3)c2O1 | 44.1* | · | · | · | · | · | 17.9* | 17.4
Cc1ccc(NC(=O)C2CCN(S(=O)(=O)c3c(C)noc3/C=C/c3ccco3)CC2)nc1 | 39.0* | 20.6 | 13.9 | 38.7 | -3.5 | 2.3 | -0.4 | 22.0
Cc1ccc2nc(C3CCCN(C(=S)Nc4cccc(C)c4C)C3)[nH]c2c1 (stereo unspecified) | -7.4 | -5.7 | 19.6 | 2.9 | -0.9 | -26.2 | · | ·
CCCCCCN1Cc2ccccc2C1 | -14.5 | -11.4 | -11.3 | -28.0 | -5.6 | -21.0 | · | ·
Cc1oc(-c2ccc(Cl)cc2)nc1CN1CCCC(C(=O)NC2CC2)C1 (stereo unspecified) | 6.5 | 6.5 | -18.6 | 16.3 | -8.2 | 6.6 | · | ·
CCCCNC(=S)Nc1cccc2cnccc12 | 14.1 | 3.0 | 11.4 | 0.7 | 0.7 | 27.1 | · | ·
CC1(Cc2ccc(Cl)cc2)C(=O)Nc2ccc(-c3cccnc3)cc21 (stereo unspecified) | 34.7 | 58.6 | 57.1 | 50.5 | -6.7 | 19.3 | · | ·
CCOc1ccc(S(=O)(=O)NCc2ccccn2)cc1 | 3.8 | -4.7 | -4.3 | 19.9 | -1.2 | 1.4 | · | ·
C[C@H](CCC(=O)N(c1ccccc1)c1ccccc1)CC1CCCCC1 | 13.1 | · | · | -0.7 | · | · | · | ·
CCCn1c(/C=C/c2cc[n+](C)cc2)nc2ccccc21 | 14.4 | -2.8 | -0.6 | -6.8 | -6.1 | 5.6 | · | ·
O=C(c1cccc(F)c1)N1CCCC(c2nc(-c3cccs3)no2)C1 (stereo unspecified) | -7.0 | · | · | -4.3 | · | · | · | ·
C=CCOc1ccc(CN(C)C(=O)CNC(=O)c2ccc(-c3ccccc3)cc2)cc1 | 46.6* | 1.3 | 5.7 | 12.2 | -6.2 | 21.5 | 1.1 | 35.8
O=C(CC1CS(=O)(=O)CC1CC(=O)Nc1ccc2c(c1)OCCO2)Nc1ccc2c(c1)OCCO2 (stereo unspecified) | 69.1* | 53.5 | 60.9 | 33.9 | -3.3 | 44.4 | -7.1 | 30.3
O=C(O)CCN1C(=O)/C(=C/c2ccc(F)cc2F)SC1=S | -20.5 | · | · | · | · | · | · | ·
O=C(Nc1ccc(Oc2ccccc2)cc1)c1ccc2sc([C@H]3C[C@H](O)[C@@H](CO)O3)nc2c1 | 73.8* | 32.1 | 5.4 | 28.2 | 2.0 | 37.9 | -22.1 | 46.0*
Cc1cc(C)cc(C(=O)NC(=S)Nc2ccc(-c3cc4ccccc4oc3=O)cc2)c1 | 39.5* | 14.0 | 25.9 | 46.4 | -0.6 | 10.0 | 17.8* | 24.3
Cc1c(/C(O)=C2/C(=O)C(=O)N(CCN3CCOCC3)C2c2ccccn2)cnn1-c1ccccc1 (stereo unspecified) | 99.8* | 83.6* | 85.1* | 79.7* | -2.0 | 82.7* | 30.9* | 39.3*
COC(=O)[C@]12C[C@H](CC(=O)NCc3cccc(C(F)(F)F)c3)C(=O)N(Cc3ccc4c(c3)OCO4)C1=C[C@H](C(C)C)O[C@@H]2C1CC1 | -13.3 | · | · | -6.3 | · | · | · | ·
CCCCCCCCCCn1ccc(=N)cc1 | 82.1* | 47.5 | 71.3* | 26.5 | 97.0* | 85.7* | 13.1* | 79.2*
O=C(NCc1ccncc1)C1Cc2c(-c3ccccc3Oc3ccccc3)ccnc2O1 (stereo unspecified) | 37.6* | -2.1 | -6.8 | 19.1 | -7.2 | 3.8 | -2.3 | -4.4
OCCCN1CCC2(CCC(c3ccccc3)CC2)C1 (stereo unspecified) | -3.7 | · | · | 5.3 | · | · | · | ·
CC1CCC(C(C)C)C(OC(=O)Cn2c(-c3ccccc3)[n+](C)c3ccccc32)C1 (stereo unspecified) | 57.1* | 57.8 | 79.4* | 39.2 | 0.8 | 75.1* | 13.6* | 37.7*
Cc1sc2nc(SC3CCOC3=O)n(Cc3ccccc3)c(=O)c2c1C (stereo unspecified) | -6.6 | -63.5 | 12.4 | 3.5 | -3.9 | -9.9 | · | ·
N=c1ccn(CC(=O)c2ccc(-c3ccccc3)cc2)cc1 | 57.9* | 32.2 | 73.1* | -9.6 | -3.8 | 59.1 | 12.8 | 54.3*

High-throughput results as filed in PubChem.
